APP transl inh: APP translation inhibition; SH-SY5Y APP 5'UTR-luciferase reporter, luminescence; inhibition, % at 2 µM; 190,000 compounds, 0.82% hits;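 active = inhibition above a set limit, derived from the sample mean plus 3 SD, cut at about 45% in these data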
STAT1 activator: STAT1 signaling activation. NIH 3T3 STAT1-luciferase reporter, IFN-gamma, luminescence; 100% = IFN-gamma alone, no compound. activation (% of control), % at 5.5 µM. 200,000 compounds, 2.6% hits. AID 932;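 active = activation above the screen-wide mean activation plus 3 SD, cut at about 130% in these data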;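 also: raw ratio to IFN-gamma control signal so 100% means no change and 0% no light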
NF-kB neuron act: compounds increasing NF-kB expression in human neuronal cells; fold change at 12.5 µM; 190,000 compounds, 1.6% hits; NF-kB reporter expression; active compounds read high; in the data active = fold change above about 3.3
Hsp70 act: transcriptional activators of Hsp70; HeLa Hsp70 promoter luciferase reporter, luminescence; scaled: vehicle 0, proteasome-inhibitor control 100%; activation, % at 10 µM; 200,000 compounds, 0.04% hits;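 active = activation above the mean across all tested compounds plus 3 SD, cutoff set per campaign, cut at about 5.5% in these data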;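 also: 100% = MG132 at 30 µM as the positive control and 0% = DMSO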
APP 5'UTR act: APP 5'UTR luciferase reporter activation. SH-SY5Y APP 5'UTR luciferase reporter, luminescence; zero percent = DMSO vehicle wells. activation, % at 2 µM. 190,000 compounds, 1% hits. AID 1276;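 active = activation above a set limit, based on mean plus 3 SD of controls, cut at about 140% in these data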
Wee1 degr inh: human Wee1 degradation inhibition, primary screen; P30291; HeLa Luc-Wee1K328M stability, luciferase luminescence; 100% = proteasome inhibitor MG132 effect; reporter increase, % at 5 µM; 220,000 compounds, 1.2% hits; AID 1321;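 active = activation above the mean of all tested compounds plus 3 SD, set per screening run, cut at about 8.8% in these data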;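 also: cells exposed to compound for 20 h before luminescence read; 0% = DMSO alone and 100% = MG132 at 30 µM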
Target sequence (P30291 whole entry K328M): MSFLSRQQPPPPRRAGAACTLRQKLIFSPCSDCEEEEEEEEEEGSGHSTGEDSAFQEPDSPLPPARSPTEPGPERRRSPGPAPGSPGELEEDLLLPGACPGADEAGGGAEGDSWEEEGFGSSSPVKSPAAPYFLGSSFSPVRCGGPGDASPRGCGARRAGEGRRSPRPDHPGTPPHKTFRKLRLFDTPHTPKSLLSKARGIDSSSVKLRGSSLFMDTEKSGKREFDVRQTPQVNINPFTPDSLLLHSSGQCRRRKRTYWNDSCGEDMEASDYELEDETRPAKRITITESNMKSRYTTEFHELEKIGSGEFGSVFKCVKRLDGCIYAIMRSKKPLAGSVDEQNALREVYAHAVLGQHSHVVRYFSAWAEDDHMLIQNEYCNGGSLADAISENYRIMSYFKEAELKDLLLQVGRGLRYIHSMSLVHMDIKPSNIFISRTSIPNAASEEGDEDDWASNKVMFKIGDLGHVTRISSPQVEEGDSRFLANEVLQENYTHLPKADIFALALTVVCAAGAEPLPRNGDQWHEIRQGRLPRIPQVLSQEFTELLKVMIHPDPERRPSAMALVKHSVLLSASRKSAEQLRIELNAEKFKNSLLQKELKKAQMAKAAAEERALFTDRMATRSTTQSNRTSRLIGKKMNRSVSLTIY
An asterisk follows results filed as active; · = no result shown. Rows were chosen to be rich in hits. Some 4.8% of all compounds tested hit in one or more screens of this group.

SMILES | APP transl inh | STAT1 activator | NF-kB neuron act | Hsp70 act | APP 5'UTR act | Wee1 degr inh
Cc1ccc(SCC(=O)Nc2cccc(-c3nnc(-c4ccco4)o3)c2)cc1 | -56 | 134* | 1.6 | 0 | 56 | 2
N=c1n(CC(=O)c2ccc([N+](=O)[O-])cc2)c2ccccc2n1Cc1ccc(Cl)cc1 | -21 | 107 | 0.85 | 0 | 21 | -1
Cc1ccc(-c2cc(C(=O)NN3CCOCC3)c3cc(Br)ccc3n2)o1 | -15 | 95 | 1.2 | 0 | 15 | 1
O=C1c2ccccc2C(=O)c2c1ccc1c(=O)n(C3CCCCC3)[nH]c21 | -25 | 114 | 0.66 | 0 | 25 | -1
Cc1cccc2nc(CSCc3ccco3)cn12 | -114 | 135* | 2.3 | 0 | 114 | -1
CN=CC1=C(O)c2ccccc2C1=O | 5 | 107 | 1.2 | 0 | -5 | -2
CCCNc1cc(C)oc(=O)c1C(=O)CCC | 0 | 94 | 0.88 | 0 | 0 | 3
COc1cc(SC)ccc1C(=O)Nc1ccc(C)cc1 | -184 | 146* | 6.6* | 0 | 184* | 5
CC(=O)O/C(=C\c1cn(C(C)=O)c2ccccc12)C(=O)O | · | · | · | · | · | 1
CC1(C)Cc2nc3sc4c(SCC(=O)NCc5ccco5)ncnc4c3cc2CO1 | -12 | 124 | 1.6 | 0 | 12 | 7
Cc1cc(C)cc(NC(=O)CSc2nnc(-c3ccccc3C)o2)c1 | -41 | 95 | 4.2* | 0 | 41 | -1
Cc1ccc2sc(-c3ccc(NC(=O)c4cc(-n5cnnc5)ccc4Cl)cc3)nc2c1 | -156 | 149* | 1.1 | 0 | 156* | 4
Cc1sc(NC(=O)c2cccs2)c(C(N)=O)c1C | -56 | 140* | 2.3 | 0 | 56 | 1
Cc1sc2nc(SCC(=O)Nc3c(C)n(C)n(-c4ccccc4)c3=O)n(C)c(=O)c2c1C | -13 | 102 | 0.61 | 0 | 13 | 0
O=c1c2ccccc2ncn1CCCOc1ccccc1[N+](=O)[O-] | -91 | 129* | 2.1 | 0 | 91 | 2
COC(=O)CN1C(=S)N(Cc2ccccc2)C(=O)C1CC(=O)Nc1ccc(OC)cc1 (configuration not stated) | 13 | 89 | 1.1 | 0 | -13 | 4
Cc1c(C(=O)N(C)C)sc(NC(=O)c2cccc([N+](=O)[O-])c2)c1C#N | -8 | 106 | 1.2 | 0 | 8 | 10*
CCOC(=O)CN1C(=O)S/C(=C/c2cccc([N+](=O)[O-])c2O)C1=O | 4 | 98 | 1.1 | 0 | -4 | 10*
Cc1ccc(/C=C2/C(=O)ON=C2c2ccccc2)o1 | · | · | · | · | · | -2
CCCS/C(N)=N/N=C/c1cc(C)ccc1O | -150 | 117 | 11* | 0 | 150* | 5
C[C@H]1COC2=C1C(=O)C(=O)c1c2ccc2c1CCCC2(C)C | 2 | 129* | 1.4 | 0 | -2 | 2
Cc1ccc(NC(=O)c2cc(C)on2)cc1 | -82 | 130* | 3.3* | 0 | 82 | 4
COC(=O)Cc1n[nH]c(=O)c2ccccc12 | 12 | 97 | 1.1 | 0 | -12 | 4
N#Cc1cc(C(=O)c2cc(Cl)ccc2O)cn(-c2ccccc2)c1=O | -19 | 100 | 0.99 | 0 | 19 | 3
CN(C)S(=O)(=O)Oc1cccc(C(=O)Nc2ccccc2Cl)c1 | -38 | 118 | 1.9 | 0 | 39 | -1
SMILES | APP transl inh | STAT1 activator | NF-kB neuron act | Hsp70 act | APP 5'UTR act | Wee1 degr inh
CCCC(=O)NC(c1ccco1)c1cc(Cl)c2cccnc2c1O (configuration not stated) | 4 | 95 | 0.75 | 0 | -4 | 9
CC1=NN(c2nc(-c3ccc(C)cc3)cs2)C(=O)C1N=Nc1ccccc1O (configuration not stated) | 52* | 108 | 1.8 | 0 | -52 | 1
Cc1ccc(NC(=O)c2ccc(CSc3nnc(C)s3)cc2)cc1 | -70 | 123 | 3.9* | 0 | 70 | 5
C/C(=N\O)C(=O)NCCCn1ccnc1 | -2 | 105 | 0.89 | -1 | 2 | -2
NC(=O)C1CCN(CCCNC2CC(=O)N(Cc3ccc(N4CCCC4=O)cc3)C2=O)CC1 (configuration not stated) | 11 | 98 | · | 0 | -11 | 2
CCOc1ccc(OCC)c(NC(=O)C2CCN(S(=O)(=O)c3cccc4nonc34)CC2)c1 | -5 | 96 | 0.6 | 0 | 5 | 0
Nc1nc(CSc2ncn(-c3ccccc3)n2)cs1 | -107 | 132* | 2.8 | 0 | 107 | 1
COc1ccc(OC)c(N/C(C)=C/C(=O)c2ccccc2)c1 | -77 | 134* | 1.1 | 0 | 77 | -3
CC(C)Oc1ccc(-c2nn(-c3ccccc3)cc2/C=c2\sc3ncnn3c2=O)cc1 | 7 | 99 | 0.92 | 0 | -7 | 10*

High-throughput results: PubChem BioAssay, several laboratories
